Experimental findings from PubChem BioAssay (NCATS) are described below.

A short description of assay [1]: qHTS of pediatric cancer cell lines to identify multiple opportunities for drug repurposing: Primary screen for LAN-5 cells (AID 1347100). Further: potency means the concentration at half of the fitted maximal effect. The method in brief: (§1)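 Cells (500-1,000/well) rested 5 h, then received compounds for 48 h; metabolically active cells were measured by CellTiter-Glo luminescence. Final concentrations spanned up to 46 µM (MIPE, 11-point) or 0.59 nM-46 µM (NPC, 8-point) in primary screens, 11-point in follow-ups.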
A general note: qHTS replaces the single test concentration by a dilution series.

Assay [2] in a line: qHTS of pediatric cancer cell lines to identify multiple opportunities for drug repurposing: Primary screen for BT-12 cells (AID 1347101). Further: nearly all actives have a fitted effect of over 25% in size. Further: potency means the concentration at half of the fitted maximal effect. A digest of the protocol:
as §1

Assay [3] in a line: qHTS of pediatric cancer cell lines to identify multiple opportunities for drug repurposing: Primary screen for Rh18 cells (AID 1347102). Further: nearly all actives have a fitted effect of over 65% in size. Further: potency means the concentration at half of the fitted maximal effect. A digest of the protocol: as §1
The nature of assay [4]: qHTS of pediatric cancer cell lines to identify multiple opportunities for drug repurposing: Primary screen for OHS-50 cells (AID 1347103). Further: nearly all actives have a fitted effect of over 40% in size. Further: potency means the concentration at half of the fitted maximal effect. The method in brief: as §1
Assay [5] is described as follows: qHTS of pediatric cancer cell lines to identify multiple opportunities for drug repurposing: Primary screen for RD cells (AID 1347104). Further: nearly all actives have a fitted effect of over 55% in size. Further: potency means the concentration at half of the fitted maximal effect. The method in brief:
(§2)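 Cells seeded at 500-1,000 cells/well in growth media, rested 5 hours at 37 degrees C, 5% CO2, then dosed; MIPE compounds at 11-point (from 0.78 nM) and NPC at 8-point (from 0.59 nM) final concentrations. Viability by CellTiter-Glo luminescence after 48 hours.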

The nature of assay [6]: qHTS of pediatric cancer cell lines to identify multiple opportunities for drug repurposing: Primary screen for MG 63 (6-TG R) cells (AID 1347105). Further: nearly all actives have a fitted effect of over 50% in size. Further: potency means the concentration at half of the fitted maximal effect. The method in brief: as §2
Assay [7] can be described thus: qHTS of pediatric cancer cell lines to identify multiple opportunities for drug repurposing: Primary screen for control Hh wild type fibroblast cells (AID 1347106). Further: nearly all actives have a fitted effect of over 55% in size. Further: potency means the concentration at half of the fitted maximal effect. A digest of the protocol:
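Viability after 48 h compound treatment at 37C, 500-1,000 cells/well, read as ATP luminescence with CellTiter-Glo. Primary screens used 11-point (MIPE, 0.78 nM-46 µM) or 8-point (NPC, 0.59 nM-46 µM) final concentrations; follow-up screens used 11-point dilutions.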

A short description of assay [8]: qHTS of pediatric cancer cell lines to identify multiple opportunities for drug repurposing: Primary screen for Rh30 cells (AID 1347107). Further: nearly all actives have a fitted effect of over 75% in size. Further: potency means the concentration at half of the fitted maximal effect. The method in brief:
as §1

Assay [9] in a line: qHTS of pediatric cancer cell lines to identify multiple opportunities for drug repurposing: Primary screen for Rh41 cells (AID 1347108). Further: nearly all actives have a fitted effect of over 70% in size. Further: potency means the concentration at half of the fitted maximal effect. A digest of the protocol: as §2
A short description of assay [10]: qHTS of pediatric cancer cell lines to identify multiple opportunities for drug repurposing: Confirmatory screen for A673 cells (AID 1347110).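 Further: potency means the concentration at half of the fitted maximal effect; cells exposed to compound for 48 h before the viability read; nearly all actives have a fitted effect of over 65% in size.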 The method in brief: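 Cells plated at 500-1,000/well were treated five hours later with multi-point dilutions up to 46 µM final. After two days, CellTiter-Glo was added and luminescence read.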
Assay [11] can be described thus: qHTS of pediatric cancer cell lines to identify multiple opportunities for drug repurposing: Confirmatory screen for BT-12 cells (AID 1347112). Further: potency means the concentration at half of the fitted maximal effect; nearly all actives have a fitted effect of over 55% in size. A digest of the protocol:
as §1

The nature of assay [12]: qHTS of pediatric cancer cell lines to identify multiple opportunities for drug repurposing: Confirmatory screen for DAOY cells (AID 1347114). Further: potency means the concentration at half of the fitted maximal effect; nearly all actives have a fitted effect of over 65% in size. A digest of the protocol:
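Viability measured as metabolically active cells via CellTiter-Glo luminescence following 48 hours of compound exposure, 11-point dilutions in confirmatory testing. 500-1,000 cells/well plated 5 hours before dosing; controls were DMSO and 2.3 µM bortezomib.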

Assay [13] is described as follows: qHTS of pediatric cancer cell lines to identify multiple opportunities for drug repurposing: Confirmatory screen for control Hh wild type fibroblast cells (AID 1347121). Further: nearly all actives have a fitted effect of over 70% in size. The method in brief:
as §1

The nature of assay [14]: qHTS of pediatric cancer cell lines to identify multiple opportunities for drug repurposing: Confirmatory screen for U-2 OS cells (AID 1347122). Further: potency means the concentration at half of the fitted maximal effect; nearly all actives have a fitted effect of over 65% in size. A digest of the protocol: as §1
The nature of assay [15]: qHTS of pediatric cancer cell lines to identify multiple opportunities for drug repurposing: Confirmatory screen for NB1643 cells (AID 1347109). Further: potency means the concentration at half of the fitted maximal effect; nearly all actives have a fitted effect of over 45% in size. A digest of the protocol: as §1
A short description of assay [16]: qHTS of pediatric cancer cell lines to identify multiple opportunities for drug repurposing: Confirmatory screen for LAN-5 cells (AID 1347113). A digest of the protocol: as §1
Assay [17] is described as follows: qHTS of pediatric cancer cell lines to identify multiple opportunities for drug repurposing: Confirmatory screen for SK-N-MC cells (AID 1347111).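 Further: potency means the concentration at half of the fitted maximal effect; cells exposed to compound for 48 h before the readout; nearly all actives have a fitted effect of over 70% in size.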 The method in brief:
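Seed 500-1,000 cells/well; rest 5 h at 37 degrees C. Pin-transfer compounds, 11-point titration. Incubate 48 h. Add CellTiter-Glo, 15 min RT, read luminescence.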

The nature of assay [18]: qHTS of pediatric cancer cell lines to identify multiple opportunities for drug repurposing: Confirmatory screen for BT-37 cells (AID 1347117). Further: potency means the concentration at half of the fitted maximal effect; nearly all actives have a fitted effect of over 55% in size. A digest of the protocol:
as §1

The nature of assay [19]: qHTS of pediatric cancer cell lines to identify multiple opportunities for drug repurposing: Confirmatory screen for TC32 cells (AID 1347118). A digest of the protocol: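 Luminescent CellTiter-Glo read-out of metabolically active TC32 cells after 48 h compound exposure. Primary: MIPE 11-point, 0.78 nM–46 µM; NPC 8-point, 0.59 nM–46 µM. Confirmatory: 11-point dilutions.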

Values joined by “and” are separate entries in the source; they are usually repeats but may differ in a detail not shown here. Identical values can stand only once. Records with an inconclusive call do not appear. Active and inactive are the calls of the source. The call rests on the fitted dose curve; in most records, active means well fitted curve in the direction sought with a large enough effect; inconclusive means small, poorly fitted or top-dose-only effect, or another doubt; inactive means no such curve, though single readings can be large; an effect the other way counts as inactive or inconclusive.

In the case of `COc1cc2nc(-c3ccc(N4CCN(C)CC4)cc3)nc(NCCN3CCOCC3)c2cc1OC`, the Potency in [1] was 18.7 nM (active); in assay [2], 153 nM (active); in assay [3] it was 235 nM (active); in assay [4], 54.4 nM (active); in assay [5] it was 41.8 nM (active); in assay [6], 1.48 µM (active). Besides, the Potency was 3.32 µM (active) in assay [7]; 46.9 nM (active) in assay [8]; 296 nM (active) in assay [9]; 208 nM (active) in [10]; 233 nM (active) in [11]; 1.17 µM (active) in assay [12]. Moreover, the Potency in assay [14] was 261 nM (active). The Potency result in [13] was “inactive”.

On to `CN(C)CCC=C1c2ccccc2COc2ccc(CC(=O)O)cc21`, for which the Potency entry in assay [1], in assay [2], in [3], in [4], in assay [7] and in [9] was “inactive” each time.

For the compound `CC1CCC(C(=O)N(c2cc(C#CC(C)(C)C)sc2C(=O)O)C2CCC(O)CC2)CC1` (centres undefined), the Potency entry in assay [1], in assay [2], in assay [3], in assay [6] and in assay [7] was “inactive” each time.

Turning to `CON=C(C(=O)N[C@@H]1C(=O)N2C(C(=O)OCOC(=O)C(C)(C)C)=C(C=Cc3scnc3C)CS[C@H]12)c1csc(N)n1`, the Potency entry in assay [1], in [2], in assay [4], in assay [5], in assay [6] and in assay [7] was “inactive” throughout. For the same compound, the Potency entry in [8] and in assay [9] was “inactive” throughout.

As to `COc1ccc(-c2nc(N3CCOCC3)c3sc(CN(C)c4ncc(C(=O)NO)cn4)cc3n2)cn1`, the Potency in [1] was 1 nM (active); in [2] it was 8.6 nM (active); in assay [3] it was 1 nM (active); in assay [4], 1.1 nM (active); in assay [5], 16.6 nM (active); in [6] it was 0.0296 µM (active). The Potency was 209 nM (active) in [8]; 29.6 nM (active) in assay [9]; 928 nM (active) in assay [15]; 1650 nM (active) in assay [10]; 1850 nM (active) in assay [11]; 465 nM (active) in assay [16]. Also, the values for the Potency in assay [12] and in assay [14] were 1.04 µM (active) and 522 nM (active), respectively. Besides, in [7], the Potency result was “inactive”.

In the case of `C[C@]12CCC3c4ccc(O)cc4CCC3C1CCC2=O` (some centres undefined), the Potency entry in assay [1], in assay [2], in assay [3], in assay [5], in [6] and in assay [7] was “inactive” in each case. In addition, the Potency result in assay [8] was “inactive”.

`C[C@@H]1CCN(C(=O)CC#N)C[C@H]1N(C)c1ncnc2[nH]ccc12`: the Potency result in [1], in [2], in [3], in assay [5], in assay [7] and in assay [8] was “inactive” in each case.

In the case of `NC(CO)(CO)CCc1ccc(Sc2cccc(OCc3ccccc3)c2)cc1Cl`, the Potency in assay [1] was 4180 nM (active); in assay [2], 30600 nM (active); in assay [4], 27300 nM (active); in [5], 33200 nM (active); in [6], 29.6 µM (active). In addition, the Potency result in [8] was “inactive”.

Consider `O=C(Nc1ccccc1-c1cn2c(CN3CCNCC3)csc2n1)c1cnc2ccccc2n1`, for which the Potency was 20900 nM (active) in assay [1]; 8330 nM (active) in assay [3]; 27300 nM (active) in [4]; 33200 nM (active) in assay [5]; 23.5 µM (active) in assay [6]; 23500 nM (active) in [8]. In assay [9], the Potency was 20900 nM (active).

As to `CC[C@]1(O)C[C@@H]2CN(CCc3c([nH]c4ccccc34)[C@@](C(=O)OC)(c3cc4c(cc3OC)N(C)[C@H]3[C@@](O)(C(=O)OC)[C@H](OC(C)=O)[C@]5(CC)C=CCN6CC[C@]43[C@@H]65)C2)C1`, the Potency is 133 nM (active) in assay [1]; 43.7 nM (active) and 347 nM (active) in [2]; 30.9 nM (active) and 138 nM (active) in assay [4]; 21.1 nM (active) and 211 nM (active) in assay [5]; 1310 nM (active) in assay [15]; 32.9 nM (active) and 36.9 nM (active) in assay [10]. The Potency in [17] was 657 nM (active) and 737 nM (active); in assay [11], 1.65 µM (active) and 1.85 µM (active); in assay [16] it was 2330 nM (active); in [12], 208 nM (active) and 233 nM (active); in assay [18], 737 nM (active) and 1.17 µM (active); in assay [19], 465 nM (active) and 827 nM (active). The Potency in assay [14] was 369 nM (active) and 1.17 µM (active). Further, the Potency result in assay [8] and in [13] was “inactive” each time.
